From PubChem BioAssay (NCATS) come the findings set out here.

The target in experiment [1] is Glucocorticoid receptor (Homo sapiens) (UniProt P04150). Put plainly: qHTS assay for small molecule agonists of glucocorticoid receptor signaling (AID 588532; active = well fitted curve in the direction sought with a large enough effect in the signal ratio, with a control signal flat; the % refers to the signal ratio;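 note: 100% = dexamethasone at 0.1 µM and 0% = DMSO only wells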). Conditions: HeLa MMTV-bla, beta-lactamase ratio, agonist, 18 h; stronger effect = higher value; percent of dexamethasone control, DMSO zero. The procedure, abridged: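 Using MMTV-bla HeLa cells in medium with 1% stripped FBS and 25 mM HEPES, compounds were titrated and incubated overnight-length (18 h). Beta-lactamase cleavage of CCF4 was quantified by dual-emission fluorescence.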
Chain of Glucocorticoid receptor (Homo sapiens) (P04150 whole entry, looked up): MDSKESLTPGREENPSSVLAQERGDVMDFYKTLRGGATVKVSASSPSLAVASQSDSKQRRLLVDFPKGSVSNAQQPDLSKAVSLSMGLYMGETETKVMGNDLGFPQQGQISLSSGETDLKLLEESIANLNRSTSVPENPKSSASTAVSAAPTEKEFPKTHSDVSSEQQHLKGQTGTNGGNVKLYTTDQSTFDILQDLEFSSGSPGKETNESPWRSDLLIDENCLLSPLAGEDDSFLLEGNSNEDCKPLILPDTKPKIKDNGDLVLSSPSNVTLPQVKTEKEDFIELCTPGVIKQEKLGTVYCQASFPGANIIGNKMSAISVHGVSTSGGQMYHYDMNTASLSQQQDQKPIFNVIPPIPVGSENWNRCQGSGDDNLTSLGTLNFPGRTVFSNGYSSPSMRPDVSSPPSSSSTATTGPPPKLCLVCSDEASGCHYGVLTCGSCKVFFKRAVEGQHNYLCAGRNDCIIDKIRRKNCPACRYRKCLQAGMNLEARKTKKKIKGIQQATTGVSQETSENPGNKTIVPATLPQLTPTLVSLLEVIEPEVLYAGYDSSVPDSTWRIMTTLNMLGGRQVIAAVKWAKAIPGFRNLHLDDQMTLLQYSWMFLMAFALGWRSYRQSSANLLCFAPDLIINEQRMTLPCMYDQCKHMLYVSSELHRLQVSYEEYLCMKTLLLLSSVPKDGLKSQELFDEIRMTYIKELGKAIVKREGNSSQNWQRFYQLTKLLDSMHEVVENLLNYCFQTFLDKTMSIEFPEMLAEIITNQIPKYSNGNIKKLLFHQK

The target is the same in experiment [2]. The experiment is described as follows: qHTS assay for small molecule antagonists of glucocorticoid receptor signaling (AID 588533; active = well fitted inhibition curve with a large enough effect in the signal ratio, with a control signal flat, not every such curve was filed as active; the % refers to the signal ratio;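 note: cells stimulated with 2 nM dexamethasone as agonist; % is set by controls: 0 for no effect and ±100 for the full control effect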). To be noted: HeLa MMTV-bla, GRE beta-lactamase ratio, antagonist mode, 18 h; series mostly up to 76.8 µM. The procedure, abridged: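 Antagonist-mode qHTS: compound titrations added to GRE-bla HeLa cells, then dexamethasone 2 nM final; 18 h, 37 C. CCF4 FRET fluorescence normalized to dexamethasone and DMSO; IC50 from Hill fit.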
On the technique in general: In qHTS, concentration-response curves come from the screen itself.

Experiment [3] can be described thus: qHTS assay for small molecule antagonists of peroxisome proliferator-activated receptor delta signaling (AID 588535; active = well fitted inhibition curve with a large enough effect in the signal ratio, with a control signal flat, not every such curve was filed as active; the % refers to the signal ratio;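 for max response: cells co-treated with a PPAR-delta agonist as stimulator during compound exposure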). To be noted: HEK293T PPARd-UAS-bla, beta-lactamase FRET ratio, 18 h; 460 nm channel. A digest of the protocol: (§1)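 Antagonist-mode qHTS using GeneBLAzer PPAR-delta-UAS-bla HEK293T cells; compound exposure 18 hrs at 37 C over a titration. Ratiometric CCF4 fluorescence at 460/530 nm; concentration-response points fitted to the Hill equation.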

In experiment [4] the target is Peroxisome proliferator-activated receptor delta (Homo sapiens) (UniProt Q03181). The experiment is described as above. To be noted: HEK293T PPARd-UAS-bla, beta-lactamase FRET ratio, 18 h; series mostly up to 76.7 µM. A digest of the protocol: as §1
Chain of Peroxisome proliferator-activated receptor delta (Homo sapiens) (Q03181 whole entry, looked up): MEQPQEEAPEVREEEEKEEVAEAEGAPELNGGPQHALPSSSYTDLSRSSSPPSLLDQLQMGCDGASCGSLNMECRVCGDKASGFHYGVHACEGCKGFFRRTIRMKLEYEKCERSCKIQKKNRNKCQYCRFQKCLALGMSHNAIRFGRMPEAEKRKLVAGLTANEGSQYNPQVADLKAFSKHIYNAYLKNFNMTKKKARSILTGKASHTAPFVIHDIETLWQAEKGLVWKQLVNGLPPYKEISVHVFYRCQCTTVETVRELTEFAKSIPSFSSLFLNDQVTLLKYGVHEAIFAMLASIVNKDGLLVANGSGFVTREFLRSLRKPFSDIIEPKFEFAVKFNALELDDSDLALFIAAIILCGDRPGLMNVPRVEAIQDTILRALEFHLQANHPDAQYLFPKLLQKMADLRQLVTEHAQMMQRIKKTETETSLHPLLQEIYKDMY
Experiment [5] concerns the target Vitamin D3 receptor (Homo sapiens) (UniProt P11473). The experiment is described as follows: qHTS assay for small molecule antagonists of vitamin D receptor signaling (AID 588541; calls by dose curve;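 note: receptor activated by calcitriol during compound treatment; % is set by controls: 0 for no effect and ±100 for the full control effect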). To be noted: HEK293T VDR-UAS-bla, beta-lactamase ratio, antagonist mode; series mostly up to 76.7 µM. The procedure, abridged: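 Antagonist-mode beta-lactamase reporter assay: HEK293T VDR-UAS-bla cells were exposed to titrated compound alongside 1-alpha,25-dihydroxyvitamin D3 at 3 nM final for 16 h. Values were normalized to the 50 nM agonist control and DMSO basal, with IC50 and efficacy from Hill equation fits.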

Experiment [6] has the same target. Put plainly: qHTS assay for small molecule agonists of vitamin D receptor signaling (AID 588543; calls by dose curve;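 note: 0% = DMSO basal and 100% = reference agonist control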). Conditions: HEK293T VDR-UAS-bla, beta-lactamase ratio, 16 h; series mostly up to 76.8 µM. The procedure, abridged:
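Measured: β-lactamase reporter activity (CCF4, 405 nm excitation, 460/530 nm emission) in HEK293T VDR-UAS-bla cells after 16 h compound exposure at 37 °C. Normalization against 50 nM 1α,25-dihydroxyvitamin D3 and DMSO; Hill-fit EC50.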

For experiment [7], the target named is Retinoic acid receptor RXR-alpha (Homo sapiens) (UniProt P19793). The experiment is described as follows: qHTS assay for small molecule agonists of retinoid X receptor alpha signaling (AID 588544; calls by dose curve;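 note: 0% = DMSO basal wells and 100% = reference agonist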). To be noted: HEK293T RXRa-UAS-bla, beta-lactamase reporter, 18 h; series mostly up to 76.7 µM.
Chain of Retinoic acid receptor RXR-alpha (Homo sapiens) (P19793 whole entry, looked up): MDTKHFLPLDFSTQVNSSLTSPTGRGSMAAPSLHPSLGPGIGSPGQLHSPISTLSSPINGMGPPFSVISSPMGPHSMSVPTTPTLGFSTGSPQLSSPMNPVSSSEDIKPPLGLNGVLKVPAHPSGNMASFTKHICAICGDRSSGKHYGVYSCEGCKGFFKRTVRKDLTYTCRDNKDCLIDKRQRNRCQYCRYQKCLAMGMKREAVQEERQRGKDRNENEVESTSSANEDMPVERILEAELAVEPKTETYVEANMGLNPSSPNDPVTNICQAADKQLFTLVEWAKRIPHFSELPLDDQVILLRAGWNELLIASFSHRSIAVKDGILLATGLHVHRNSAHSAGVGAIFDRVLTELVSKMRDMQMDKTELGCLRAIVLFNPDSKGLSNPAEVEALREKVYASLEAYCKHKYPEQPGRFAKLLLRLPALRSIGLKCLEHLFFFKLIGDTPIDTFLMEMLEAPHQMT
Experiment [8] has as its target Thyroid hormone receptor beta (Homo sapiens) (UniProt P10828). The experiment is described as follows: qHTS assay for small molecule agonists of thyroid hormone receptor beta signaling (AID 588545; calls by dose curve). Conditions: TR-UAS-bla GripTite HEK 293, beta-lactamase ratio, agonist mode, 18 h; series mostly up to 76.7 µM. A digest of the protocol: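 Agonist-mode beta-lactamase reporter assay, HEK 293 cells, 2% charcoal/dextran FBS; cells plated 4 hrs, compound 18 hrs at 37 C, CCF4 2 hrs RT. Normalized to 10 nM T3 (100%) and DMSO (0%); Hill fit gives EC50, efficacy.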

A short description of experiment [9]: qHTS assay for small molecule antagonists of retinoid X receptor alpha signaling (AID 588546; active = well fitted inhibition curve with a large enough effect in the signal ratio, with a control signal flat, not every such curve was filed as active; the % refers to the signal ratio;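 note: cells stimulated with 9-cis-retinoic acid as agonist; % is set by controls: 0 for no effect and ±100 for the full control effect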). To be noted: HEK293T RXRa-UAS-bla, beta-lactamase ratio, antagonist mode; measured here: W530 green channel, cytotoxicity proxy. A digest of the protocol:
(§2)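 Beta-lactamase reporter inhibition, read as CCF4 fluorescence ratio (ex 405, em 460/530 nm) after 2 h at RT. HEK293T UAS-bla cells, 2500/well, were stimulated with 9-cis-RA at 500 or 100 nM final alongside test compound for 18 h at 37 C.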

Experiment [10] has as its target Retinoic acid receptor RXR-alpha (Homo sapiens) (UniProt P19793). Described as above. Conditions: HEK293T RXRa-UAS-bla, beta-lactamase ratio, antagonist mode. A digest of the protocol:
as §2

Experiment [11] can be described thus: qHTS assay for small molecule activators of the nuclear factor-kappa B (NF-kB) signaling pathway (AID 651749; active = well fitted activation curve with a large enough effect in the signal ratio; the % refers to the signal ratio; note: % of control where 0% means no effect). Conditions: NF-kB-bla ME-180 cells, beta-lactamase FRET ratio, 16 h; activation: stronger effect = higher value. The procedure, abridged: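 FRET-based beta-lactamase detection in ME-180 cells reports NF-kB response-element-driven transcription following overnight (16 hr) compound treatment.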

Experiment [12] in a line: qHTS assay for environmental chemicals that activate the Aryl hydrocarbon Receptor (AhR) signaling pathway (AID 651777). Note: % of control where 0% means no effect; nearly all actives have a fitted effect of over 15% in size. Conditions: 1A2-DRE human hepatoma cells, luciferase, 24 h; activation: stronger effect = higher value. A digest of the protocol:
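Human hepatoma 1A2-DRE cells stably carrying a DRE/CYP1A2 promoter–luciferase reporter, 1,200 cells/well, exposed to compound 24 hr at 37 C. Luciferase read by One-Glo luminescence after 30 min at room temperature; increased signal marks AhR activation.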

For experiment [13], the target named is Peroxisome proliferator-activated receptor alpha (Homo sapiens) (UniProt Q07869). Put plainly: qHTS assay for small molecule agonists of the peroxisome proliferator-activated receptor alpha (PPARalpha) signaling pathway (AID 651778). Note: % of control where 0% means no effect. To be noted: PathHunter PPARalpha complementation, chemiluminescence, 6 h; max response: stronger effect = higher value. A digest of the protocol:
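Chemiluminescence from complemented enzyme reported PPARalpha activation in cells after 6 hr of compound treatment at 37 C. The detection reagent was incubated for 60 min at room temperature, and compounds were scored as agonists.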

A short description of experiment [14]: qHTS assay for small molecule agonists of the antioxidant response element (ARE) signaling pathway measured by Nrf2-dependant transcriptional activity (AID 720636; active = well fitted curve in the direction sought with a large enough effect in the repeat runs; an effect the other way counts as inactive or inconclusive; note: % of control where 0% means no effect). Conditions: ARE-luc HepG2, Nrf2 luciferase reporter, 16 h; series mostly up to 92.4 µM. A digest of the protocol:
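ARE-luc HepG2 cells carrying an Nrf2-responsive luciferase reporter, in medium with 1% dialyzed FBS, exposed to compound for 16 hr at 37 C, 5% CO2. Luminescence read 30 min after ONE-Glo addition.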

Experiment [15] is described as follows: qHTS assay for small molecule agonists of the antioxidant response element (ARE) signaling pathway measured by Nrf2-dependant transcriptional activity - cell viability counter screen (AID 720653; active = well fitted curve in the direction sought with a large enough effect in the repeat runs; an effect the other way counts as inactive or inconclusive; note: % is set by controls: 0 for no effect and ±100 for the full control effect). Conditions: ARE-bla HepG2 viability, CellTiter-Glo ATP luminescence, 16 h; max response: stronger effect = lower value. A digest of the protocol:
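Cytotoxicity counter screen: intracellular ATP quantified by CellTiter-Glo luminescence in the same ARE-bla HepG2 plates, after 16 h compound exposure and a 2 h beta-lactamase substrate step.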

The nature of experiment [16]: qHTS assay for cell viability of HEK293 cells (AID 743288). Note: % is set by controls: 0 for no effect and ±100 for the full control effect; nearly all actives have a fitted effect of over 50% in size. Conditions: ATP luminescence (CellTiter-Glo), 18 h; max response: stronger effect = lower value. A digest of the protocol:
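HEK293, 18 h, 37 C, ATP luminescence. Cells at 2,000/well were allowed at least 5 h to settle before dosing; CellTiter-Glo developed 30 min at RT.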

Experiment [17] can be described thus: qHTS assay for cell viability of the p53RE-bla HCT-116 cell line (AID 743292). Note: % is set by controls: 0 for no effect and ±100 for the full control effect; nearly all actives have a fitted effect of over 55% in size. Conditions: p53RE-bla HCT-116 viability, ATP luminescence, 16 h; series mostly up to 95 µM. The procedure, abridged:
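CellSensor p53RE-bla HCT-116 cells (4,000/well) pre-incubated 5 h at 37 C, then exposed to compounds in DMSO for 16 h at 37 C. Viability read as ATP content by CellTiter-Glo luminescence after 30 min at room temperature.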

The target of experiment [18] is Nuclear receptor subfamily 1 group I member 2 (Rattus norvegicus) (UniProt Q9R1A7). Put plainly: qHTS assay for small molecule activators of the rat pregnane X receptor (rPXR) signaling pathway (AID 651751; call rule not given here; note: 0% is about no effect). Conditions: rPXR reporter cells, luciferase (One-Glo), 24 h.
Chain of Nuclear receptor subfamily 1 group I member 2 (Rattus norvegicus) (Q9R1A7 whole entry, looked up): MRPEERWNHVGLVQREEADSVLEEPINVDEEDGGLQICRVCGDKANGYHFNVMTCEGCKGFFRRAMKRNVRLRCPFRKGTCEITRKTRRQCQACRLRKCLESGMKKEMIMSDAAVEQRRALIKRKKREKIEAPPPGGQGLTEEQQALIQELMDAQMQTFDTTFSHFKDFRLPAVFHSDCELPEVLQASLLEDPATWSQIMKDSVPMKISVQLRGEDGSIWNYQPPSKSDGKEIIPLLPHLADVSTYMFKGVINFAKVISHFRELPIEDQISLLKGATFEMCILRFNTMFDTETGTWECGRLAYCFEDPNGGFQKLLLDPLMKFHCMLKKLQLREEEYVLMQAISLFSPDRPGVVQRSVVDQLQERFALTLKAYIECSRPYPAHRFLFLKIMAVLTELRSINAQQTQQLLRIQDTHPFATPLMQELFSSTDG
A short description of experiment [19]: qHTS assay for small molecule activators of the human pregnane X receptor (PXR) signaling pathway (AID 720659; call rule not given here; note: 0% is about no effect). To be noted: DPX-2 HepG2 CYP3A4-luciferase, 24 h; series mostly up to 92.3 µM.
A short description of experiment [20]: qHTS assay for small molecule activators of the p53 signaling pathway (AID 651743; active = well fitted activation curve with a large enough effect in the signal ratio, not every such curve was filed as active; the % refers to the signal ratio; note: % of control where 0% means no effect). Conditions: HCT-116 p53RE-bla, beta-lactamase FRET ratio, 16 h; activation: stronger effect = higher value. A digest of the protocol:
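A beta-lactamase reporter under p53 response element control, stably carried by HCT-116 cells, reported pathway activation. Test compounds were applied for 16 hours at 37 C, and fluorescence was measured 2 hours after adding the B/G FRET substrate.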

SMILES strings stand for the structures. Inconclusive results are not listed. Calls of active or inactive are those of the source. Unless noted, calls come from the whole dose curve; as a rule, active = well fitted curve in the direction sought with a large enough effect; inconclusive = small, poorly fitted or top-dose-only effect, or another doubt; inactive = no such curve, though single readings can be large; an effect the other way counts as inactive or inconclusive.

Chain of Thyroid hormone receptor beta (Homo sapiens) (P10828 whole entry, looked up): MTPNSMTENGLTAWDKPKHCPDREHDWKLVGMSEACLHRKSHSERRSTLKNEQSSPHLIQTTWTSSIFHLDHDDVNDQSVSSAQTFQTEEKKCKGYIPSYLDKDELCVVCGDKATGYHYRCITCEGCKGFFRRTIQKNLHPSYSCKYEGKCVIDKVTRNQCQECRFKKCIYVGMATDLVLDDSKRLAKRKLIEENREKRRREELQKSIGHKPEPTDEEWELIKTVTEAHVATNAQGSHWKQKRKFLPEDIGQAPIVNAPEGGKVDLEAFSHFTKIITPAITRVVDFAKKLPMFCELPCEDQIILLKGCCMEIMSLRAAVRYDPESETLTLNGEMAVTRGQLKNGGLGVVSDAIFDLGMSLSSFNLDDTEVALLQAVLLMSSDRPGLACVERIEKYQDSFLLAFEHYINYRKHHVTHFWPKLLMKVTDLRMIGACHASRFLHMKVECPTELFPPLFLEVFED
Chain of Vitamin D3 receptor (Homo sapiens) (P11473 whole entry, looked up): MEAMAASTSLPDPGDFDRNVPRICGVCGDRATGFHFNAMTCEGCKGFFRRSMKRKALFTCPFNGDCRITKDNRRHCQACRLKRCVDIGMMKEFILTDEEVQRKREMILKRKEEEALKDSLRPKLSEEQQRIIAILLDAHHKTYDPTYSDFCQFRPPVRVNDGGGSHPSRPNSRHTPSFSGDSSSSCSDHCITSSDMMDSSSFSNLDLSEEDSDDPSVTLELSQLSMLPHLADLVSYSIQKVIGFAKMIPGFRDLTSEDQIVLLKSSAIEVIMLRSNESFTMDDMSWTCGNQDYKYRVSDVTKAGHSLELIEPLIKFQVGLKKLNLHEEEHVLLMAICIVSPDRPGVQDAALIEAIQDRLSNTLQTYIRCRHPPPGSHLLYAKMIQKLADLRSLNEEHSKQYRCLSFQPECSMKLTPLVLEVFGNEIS
Chain of Peroxisome proliferator-activated receptor alpha (Homo sapiens) (Q07869 whole entry, looked up): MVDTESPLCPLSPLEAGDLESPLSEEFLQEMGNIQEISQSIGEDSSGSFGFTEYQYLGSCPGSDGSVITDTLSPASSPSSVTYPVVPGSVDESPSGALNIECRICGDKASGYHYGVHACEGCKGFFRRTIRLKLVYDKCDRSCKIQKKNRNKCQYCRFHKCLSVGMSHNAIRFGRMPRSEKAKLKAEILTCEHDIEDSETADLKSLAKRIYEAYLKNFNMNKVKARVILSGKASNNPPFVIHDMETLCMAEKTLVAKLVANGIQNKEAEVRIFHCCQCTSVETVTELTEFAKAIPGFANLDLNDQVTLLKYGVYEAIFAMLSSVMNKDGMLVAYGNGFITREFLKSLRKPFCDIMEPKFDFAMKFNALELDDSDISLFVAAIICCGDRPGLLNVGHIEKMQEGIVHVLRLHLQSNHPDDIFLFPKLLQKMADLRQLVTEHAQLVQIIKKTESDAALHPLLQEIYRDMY

`CN(C)CCOCCN(C)C`: the activation in experiment [1] is 11.4% (inactive); in [11] it was 0.657% (inactive); in experiment [12], -2.36% (inactive). In addition, the Potency entry in experiment [2], in experiment [4], in [5], in [7], in experiment [8] and in experiment [14] was “inactive” throughout. For the same compound, in experiment [17], the Potency entry was “inactive”. The max response was 2.82% in experiment [3]; -5.51% in experiment [9]; -8.75% (inactive) in [10]; -0.21% (inactive) in experiment [13]; -2.1% (inactive) in [15]; -5.76% (inactive) in experiment [16]. For the same compound, the max response in experiment [18] is 0.876% (inactive). Also, the outcome in experiment [6] and in [19] was inactive.

As to `CCOC(=O)[C@H](C)Oc1ccc(Oc2nc3ccc(Cl)cc3o2)cc1`, the activation in experiment [1] was 0.281% (inactive); in experiment [20], -9.98% (inactive); in experiment [11], -0.102% (inactive); in experiment [12], 13.7% (inactive). Further, the max response in experiment [3] is 24.7%; in [13], -1.02% (inactive); in experiment [15] it was 0.626% (inactive); in experiment [16], -6.11% (inactive); in experiment [18], -0.698% (inactive). For the same compound, the Potency result in experiment [4], in [5] and in experiment [17] was “inactive” each time. The outcome in experiment [6] and in experiment [19] was inactive.

On to `CCCCCCCCCCCC[N+](C)(C)[O-]`, for which the activation in experiment [1] was 6.56% (inactive); in [20] it was 1.24% (inactive); in experiment [11] it was 2.53% (inactive); in experiment [12] it was 9.07% (inactive). The max response in [3] was -19.7%; in experiment [13], 0.14% (inactive); in [15], -6.24% (inactive); in experiment [16], -22.6% (inactive). In addition, the Potency result in experiment [4], in experiment [5], in experiment [8] and in [17] was “inactive” throughout. Further, the outcome in [6] was inactive.

In the case of `CC(C)(C)c1ccc(C(=O)O)cc1`, the activation in experiment [1] was -3.04% (inactive); in [20], -4.37% (inactive); in experiment [12], 2.5% (inactive). The Potency entry in experiment [2], in [4], in experiment [5], in experiment [7], in experiment [8] and in experiment [17] was “inactive” in each case. Also, the max response was 29.8% in [3]; -7.4% in [9]; -3.02% (inactive) in experiment [10]; -0.433% (inactive) in [13]; 14.5% (inactive) in experiment [15]; -3.22% (inactive) in experiment [16]. Besides, the max response in [18] is -0.15% (inactive). In addition, the outcome in [6] and in [19] was inactive.

Turning to `CC(C)C[C@H](NC(=O)OCC1c2ccccc2-c2ccccc21)C(=O)O`, the activation in experiment [1] is -5.5% (inactive); in [20], -3.17% (inactive); in experiment [11] it was 1.69% (inactive). Besides, the max response in experiment [3] was 59%; in experiment [13] it was 11.8% (inactive); in experiment [15], -7.25% (inactive); in experiment [16], -22.2% (inactive). Moreover, the Potency entry in experiment [4], in experiment [8] and in experiment [17] was “inactive” throughout.

Take `COC(=O)CSc1cc(N=c2sc(=O)n3n2CCCC3)c(F)cc1Cl`: the results for the activation in experiment [1] and in experiment [12] were -2.45% (inactive) and -2.58% (inactive), respectively. Moreover, the Potency entry in experiment [2], in experiment [5], in experiment [8] and in [14] was “inactive” in each case. Also, the result in experiment [6] was inactive. For the same compound, the max response in experiment [13] was 0.865% (inactive); in [15], 8.69% (inactive); in experiment [16], 4.83% (inactive).
